From PubChem BioAssay (Tox21)
Results filed as inconclusive are left out. The source made the active and inactive calls. Unless noted, calls come from the whole dose curve.

Assays:
[1] = Nuclear factor erythroid 2-related factor 2/antioxidant responsive element (Nrf2/ARE) small molecule agonists: qHTS cell viability counter screen in human keratinocytes (AID 1919968; active = well fitted curve in the direction sought with a large enough effect in the repeat runs; an effect the other way counts as inactive or inconclusive; note: nearly all actives have a fitted effect of over 55% in size)
Procedure, shortened: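 CellTiter-Fluor fluorescence, read 1 h after reagent, gave viability in the same wells as the ARE-luciferase assay. KeratinoSens cells (1,500/well) had 23 h compound exposure at 37 C/5% CO2 following 5 h plating.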

[2] = Nuclear factor erythroid 2-related factor 2/antioxidant responsive element (Nrf2/ARE) small molecule agonists: luciferase reporter gene qHTS assay in human keratinocytes (AID 1919969); note: nearly all actives have a fitted effect of over 35% in size; note: potency is the fitted concentration of half-maximal effect
[3] = target: Gonadotropin-releasing hormone receptor (Homo sapiens) (UniProt P30968); experiment: Human gonadotropin-releasing hormone receptor (GnRHR) small molecule agonists, calcium flux assay in GnRHR-HEK293 cells (AID 1920063); note: nearly all actives have a fitted effect of over 35% in size
Procedure, shortened: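 Agonist mode: compounds at 15 concentrations, in triplicate, went onto calcium dye-loaded GnRHR-HEK293 cells. Intracellular calcium was then followed as 480/540 nm fluorescence at 1 s intervals over 3 min.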

[4] = target: KiSS-1 receptor (Homo sapiens) (UniProt Q969F8); experiment: Human kisspeptin (KISS1R) small molecule agonists, calcium flux assay in KISS1R-HEK293 cells (AID 1920064; active = well fitted curve in the direction sought with a large enough effect in the repeat runs; an effect the other way counts as inactive or inconclusive)
Procedure, shortened: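 Agonist mode: intracellular calcium rise tracked at 1 s intervals over 3 min (480/540 nm) immediately after compound addition to dye-loaded KISS1R-HEK293 stable cells. Each compound tested at 15 concentrations in triplicate.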

[5] = G protein-coupled receptor (GPCR) small molecule agonists, calcium flux assay: HEK293 wild type cell line counter screen (AID 1920065)
Procedure, shortened: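 Calcium flux counter screen: compound added in agonist mode at 15 concentrations in triplicate to dye-loaded parental HEK293 cells. Fluorescence (480/540) read kinetically for 3 min; ATP served as positive control.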

[6] = p53 small molecule agonists, cell-based qHTS assay with human liver microsomes (AID 1963577);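 note: p53 response element beta-lactamase reporter cells with liver microsomes plus NADPH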
Procedure, shortened: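 In this qHTS, p53 response-element beta-lactamase cells receive test compound together with a microsome/NADPH activating system (0.5 mg/mL final each) and are incubated 16 h at 37 C before LiveBLAzer fluorescence detection.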

[7] = p53 small molecule agonists, cell-based qHTS assay with rat liver microsomes (AID 1963578)
Procedure, shortened: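 Agonist mode in p53RE-bla reporter cells, with compounds co-incubated 16 h at 37 C alongside 0.5 mg/mL rat liver microsomes and 0.5 mg/mL NADPH (final), followed by a 2 h LiveBLAzer detection step.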

[8] = p53 small molecule agonists, cell-based qHTS assay with human liver microsomes: qHTS cell viability counter screen (AID 1963579); note: nearly all actives have a fitted effect of over 45% in size
Procedure, shortened: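 Metabolically activated exposure: compounds, human liver microsomes and NADPH (0.5 mg/mL final apiece) were added to p53RE-bla cells seeded 5 h earlier, left 16 h at 37 C, and then assessed for viability by CellTiter-Glo luminescence.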

[9] = p53 small molecule agonists, cell-based qHTS assay with rat liver microsomes: qHTS cell viability counter screen (AID 1963580); note: nearly all actives have a fitted effect of over 45% in size
Procedure, shortened: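 Rat liver microsome (0.5 mg/mL final) and NADPH (0.5 mg/mL final) co-incubation with compounds for 16 h at 37 C on HCT-116 p53RE-bla cells; cytotoxicity taken from intracellular ATP luminescence.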

[10] = p53 small molecule agonists, cell-based qHTS assay: qHTS cell viability counter screen (AID 1963581); note: nearly all actives have a fitted effect of over 45% in size
Procedure, shortened: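 Counter screen read by CellTiter-Glo luminescence (ATP content, 30 min at room temperature), run in the same wells as the beta-lactamase reporter read. HCT-116 p53RE-bla cells saw compounds for 16 h at 37 C.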

[11] = p53 small molecule agonists, cell-based qHTS assay (AID 1963582; active = well fitted activation curve with a large enough effect in the signal ratio in the repeat runs, not every such curve was filed as active; the % refers to the signal ratio)
Procedure, shortened: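 Read-out is beta-lactamase FRET fluorescence after 2 h at room temperature with LiveBLAzer B/G substrate. p53 response element-bla cells were treated 16 h at 37 C with compounds in DMSO, added 5 h after seeding.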

[12] = target: 5-hydroxytryptamine receptor 2A (Homo sapiens) (UniProt P28223); experiment: 5-hydroxytryptamine receptor 2A (HTR2A) small molecule antagonists, cell-based qHTS assay (AID 1963586); note: nearly all actives have a fitted effect of over 45% in size
Procedure, shortened: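 CHO cells stably expressing human HTR2A were plated for 18 h at 37 C, then loaded with calcium dye for 1 h. Compounds were preincubated 5 min at room temperature before DOI (4 nM solution) was added. Kinetic fluorescence was read for 3 min.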

[13] = target: 5-hydroxytryptamine receptor 2A (Homo sapiens) (UniProt P28223); experiment: 5-hydroxytryptamine receptor 2A (HTR2A) small molecule agonists, cell-based qHTS assay (AID 1963587); note: nearly all actives have a fitted effect of over 30% in size
Procedure, shortened: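 Kinetic calcium-flux fluorescence (2 min, 1 sec intervals) after compound addition in agonist mode. HTR2A-CHO cells were cultured 18 h, then dye-loaded 1 h at 37 C.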

[14] = target: Muscarinic acetylcholine receptor M1 (Homo sapiens) (UniProt P11229); experiment: Cholinergic receptor muscarinic 1 (CHRM1) small molecule antagonists, cell-based qHTS assay (AID 1963588); note: nearly all actives have a fitted effect of over 40% in size
Procedure, shortened: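 Compounds were tested at 15 concentrations in three independent runs. Dye-loaded CHRM1-CHO cells were exposed 5 min at room temperature before stimulation by acetylcholine added at 50nM. Intracellular calcium was read kinetically on FDSS for 3 min.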

[15] = target: Muscarinic acetylcholine receptor M1 (Homo sapiens) (UniProt P11229); experiment: Cholinergic receptor muscarinic 1 (CHRM1) small molecule agonists, cell-based qHTS assay (AID 1963589); note: nearly all actives have a fitted effect of over 35% in size
Procedure, shortened: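 Agonist-mode calcium-flux screen: compounds at 15 concentrations, three independent runs, were pin-transferred onto dye-loaded human CHRM1-CHO cells. Fluorescence was then recorded kinetically every second over minutes.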

[16] = cAMP Responsive Elements (CRE) small molecule agonists, cell-based qHTS assay (AID 1963590)
Procedure, shortened: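 Agonist mode: compound added to CRE-bla HEK 293T cells (2,000/well, 18 h after plating) for 3 h at 37 C/5% CO2. Reporter activity detected via FRET beta-lactamase substrate, 2 h room-temperature loading.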

[17] = cAMP Responsive Elements (CRE) small molecule antagonists, cell-based qHTS assay (AID 1963591; active = well fitted inhibition curve with a large enough effect in the signal ratio in the repeat runs, not every such curve was filed as active; the % refers to the signal ratio)
Procedure, shortened: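 Antagonist mode: compounds are added alongside the adenylyl cyclase activator NKH477 (0.25 uM final) to CRE-bla HEK293T cells for 3 h. LiveBLAzer FRET substrate, 2 h at room temperature, reports bla expression.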

[18] = target: Beta-2 adrenergic receptor (Homo sapiens) (UniProt P07550); experiment: Adrenergic beta2 receptor (ADRB2) small molecule antagonists, cell-based qHTS assay (AID 1963592); note: series mostly up to about 92 µM; nearly all actives have a fitted effect of over 50% in size
Procedure, shortened: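 Assay format: CHO-ADRB2 cells, 18-20hr seeding at 37C/5% CO2, then compound plus 1nM isoproterenol agonist mix for 0.5hr RT. Homogeneous time-resolved fluorescence cAMP detection after 1hr, expressed as 665/615 nm ratio.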

[19] = target: D(2) dopamine receptor (Homo sapiens) (UniProt P14416); experiment: Dopamine D2 receptor (DRD2) small molecule agonists, cell-based qHTS assay (AID 1963594); note: nearly all actives have a fitted effect of over 35% in size
Procedure, shortened: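 cAMP accumulation in DRD2-HEK293 cells measured by HTRF after 1 h detection; compounds added 10 min before NKH477 (200nM […]) forskolin-analogue stimulation, 30 min at room temperature, with Ro20-1724 present at 0.1 mM final.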

[20] = target: D(2) dopamine receptor (Homo sapiens) (UniProt P14416); experiment: Dopamine D2 receptor (DRD2) small molecule antagonists, cell-based qHTS assay (AID 1963595; active = well fitted inhibition curve with a large enough effect in the signal ratio in the repeat runs, with a control signal flat; the % refers to the signal ratio)
Procedure, shortened: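 HEK293 cells stably expressing DRD2, preincubated with 0.1 mM Ro20-1724 and compounds 10 min, were stimulated with 200 nM NKH477 plus 12 nM quinpirole for 30 min at room temperature; cAMP measured by HTRF (665/620 nm).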

Measured: Potency

Muscarinic acetylcholine receptor M1 (Homo sapiens), sequence (P11229 whole entry, looked up): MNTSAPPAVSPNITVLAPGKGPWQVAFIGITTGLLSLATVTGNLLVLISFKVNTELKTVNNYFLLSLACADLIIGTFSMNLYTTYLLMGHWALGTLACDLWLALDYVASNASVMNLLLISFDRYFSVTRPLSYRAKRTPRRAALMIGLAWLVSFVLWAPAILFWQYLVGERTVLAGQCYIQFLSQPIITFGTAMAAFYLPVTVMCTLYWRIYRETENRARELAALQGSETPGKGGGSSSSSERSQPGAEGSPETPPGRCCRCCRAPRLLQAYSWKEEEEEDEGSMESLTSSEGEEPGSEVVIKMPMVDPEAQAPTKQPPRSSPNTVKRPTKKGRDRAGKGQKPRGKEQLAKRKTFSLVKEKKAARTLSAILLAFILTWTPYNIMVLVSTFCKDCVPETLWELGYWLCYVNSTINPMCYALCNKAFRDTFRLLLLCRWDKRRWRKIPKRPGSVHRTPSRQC
Beta-2 adrenergic receptor (Homo sapiens), sequence (P07550 whole entry, looked up): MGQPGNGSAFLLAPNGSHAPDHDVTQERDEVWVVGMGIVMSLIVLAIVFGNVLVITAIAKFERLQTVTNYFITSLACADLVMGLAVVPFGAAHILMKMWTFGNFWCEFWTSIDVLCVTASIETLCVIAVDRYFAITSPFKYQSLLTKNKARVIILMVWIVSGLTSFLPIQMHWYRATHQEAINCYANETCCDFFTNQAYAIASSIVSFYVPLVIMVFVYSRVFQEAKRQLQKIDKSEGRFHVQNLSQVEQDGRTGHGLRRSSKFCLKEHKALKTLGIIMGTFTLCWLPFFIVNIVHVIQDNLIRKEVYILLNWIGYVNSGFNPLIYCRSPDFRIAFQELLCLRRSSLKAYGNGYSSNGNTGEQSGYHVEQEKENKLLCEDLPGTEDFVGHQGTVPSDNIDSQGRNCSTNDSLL
KiSS-1 receptor (Homo sapiens), sequence (Q969F8 whole entry, looked up): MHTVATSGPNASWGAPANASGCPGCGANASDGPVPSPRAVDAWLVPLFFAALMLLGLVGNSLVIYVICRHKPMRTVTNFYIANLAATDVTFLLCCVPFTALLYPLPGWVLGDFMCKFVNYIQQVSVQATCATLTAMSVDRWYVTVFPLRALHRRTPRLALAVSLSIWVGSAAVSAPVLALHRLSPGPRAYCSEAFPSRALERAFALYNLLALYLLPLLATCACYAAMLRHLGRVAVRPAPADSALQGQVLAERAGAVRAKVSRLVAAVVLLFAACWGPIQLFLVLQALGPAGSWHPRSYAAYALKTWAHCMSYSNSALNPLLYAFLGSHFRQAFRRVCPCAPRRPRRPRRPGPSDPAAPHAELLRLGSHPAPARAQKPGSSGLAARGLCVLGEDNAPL
D(2) dopamine receptor (Homo sapiens), sequence (P14416 whole entry, looked up): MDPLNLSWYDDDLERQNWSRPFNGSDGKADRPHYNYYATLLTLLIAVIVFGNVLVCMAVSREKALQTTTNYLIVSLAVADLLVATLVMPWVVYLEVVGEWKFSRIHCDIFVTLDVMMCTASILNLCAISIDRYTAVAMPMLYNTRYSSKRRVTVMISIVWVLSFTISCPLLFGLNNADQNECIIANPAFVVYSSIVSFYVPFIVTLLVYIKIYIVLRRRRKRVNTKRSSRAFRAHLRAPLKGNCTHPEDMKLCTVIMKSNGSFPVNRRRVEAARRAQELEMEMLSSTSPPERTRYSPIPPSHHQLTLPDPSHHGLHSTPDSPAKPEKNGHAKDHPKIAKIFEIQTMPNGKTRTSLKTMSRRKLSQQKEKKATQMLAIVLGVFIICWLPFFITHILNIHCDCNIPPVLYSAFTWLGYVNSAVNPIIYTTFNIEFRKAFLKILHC
Gonadotropin-releasing hormone receptor (Homo sapiens), sequence (P30968 whole entry, looked up): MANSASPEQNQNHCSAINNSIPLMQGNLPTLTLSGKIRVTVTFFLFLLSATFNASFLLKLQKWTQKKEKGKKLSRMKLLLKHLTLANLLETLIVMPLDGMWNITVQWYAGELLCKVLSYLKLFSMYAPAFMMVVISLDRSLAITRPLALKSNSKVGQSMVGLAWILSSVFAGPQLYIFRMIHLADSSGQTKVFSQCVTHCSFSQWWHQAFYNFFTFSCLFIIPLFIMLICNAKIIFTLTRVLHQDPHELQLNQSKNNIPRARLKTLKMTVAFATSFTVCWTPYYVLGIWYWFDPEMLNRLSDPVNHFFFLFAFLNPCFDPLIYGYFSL
5-hydroxytryptamine receptor 2A (Homo sapiens), sequence (P28223 whole entry, looked up): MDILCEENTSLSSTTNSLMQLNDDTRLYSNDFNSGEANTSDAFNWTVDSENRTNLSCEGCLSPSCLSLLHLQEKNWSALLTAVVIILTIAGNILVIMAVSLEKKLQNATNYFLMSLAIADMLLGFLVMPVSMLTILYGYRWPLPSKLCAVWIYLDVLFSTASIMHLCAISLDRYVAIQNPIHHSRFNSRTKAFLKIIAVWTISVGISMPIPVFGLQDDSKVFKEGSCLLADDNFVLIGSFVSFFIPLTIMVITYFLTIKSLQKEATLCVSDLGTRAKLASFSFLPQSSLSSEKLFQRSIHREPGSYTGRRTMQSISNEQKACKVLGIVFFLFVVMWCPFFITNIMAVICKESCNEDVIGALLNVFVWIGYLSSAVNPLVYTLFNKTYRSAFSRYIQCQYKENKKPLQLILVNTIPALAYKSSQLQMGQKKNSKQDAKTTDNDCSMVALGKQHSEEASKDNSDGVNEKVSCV

CCC(=O)O[C@@H]1C[C@H]2CC[C@]1(C)C2(C)C
inactive: all assays above

Cc1cc(N)n(-c2ccccc2)n1
inactive: all assays above

CCCC(=O)c1ccccc1
inactive: all assays above

C/C(=N\O)[C@@H](C)NCC(C)(C)CN[C@H](C)/C(C)=N/O
inactive: all assays above

CCc1ccc(C=O)cc1
inactive: all assays above

O=CC1CC=CCC1 (centres undefined)
inactive: all assays above

C[Si]1(C)O[Si](C)(C)O[Si](C)(C)O[Si](C)(C)O[Si](C)(C)O1
inactive: all assays above

CCN(CC)CC(=O)Oc1ccc(NC(C)=O)cc1
inactive: all assays above

CC(C)[C@H]1CC[C@@H](C)CC1=O
inactive: all assays above

CC1(C)COCN1
inactive: all assays above

O=c1[nH]cnc2c1ncn2[C@@H]1O[C@H](CO)[C@@H](O)[C@H]1O
inactive: all assays above

CCCc1cc(C(N)=S)ccn1
not listed: [20]
inactive: all other assays above

CC(C)(C)c1ccc(C(=O)CCCCl)cc1
active: [2] 23.7 µM
inactive: all other assays above

Clc1nc2ccccc2s1
inactive: all assays above
